Experimental data: PubChem BioAssay (EPA / NIEHS)
Active and inactive are the calls of the source. The calls were made as follows: active = hit-call score of the fitted dose curve at least 0.9, where 1 is the maximum; inactive = score below 0.9.

Read-out: CYP4A11 (gene 1579)
Assay: LTEA_HepaRG_CYP4A11: Life Technologies and Expression Analysis (LTEA) Assay for CYP4A11 using HepaRG (AID 2283486)
Conditions: mRNA level, 48 h; actives raise or lower the signal
Experimental: LTEA_HepaRG is a cell based, multiplexed-readout assay that uses HepaRG, a human liver cell line, with measurements taken at 48 hours after chemical dosing on a 96-well plate.LTEA_HepaRG_CYP4A11 is one of 102 assay component(s) measured in the LTEA HepaRG cell culture assay. It is a marker of NR mediated metabolism.Data from the assay component LTEA_HepaRG_CYP4A11 was analyzed into 1 endpoint. This assay endpoint, LTEA_HepaRG_CYP4A11, was analyzed with bidirectional fitting relative to DMSO as the negative control and baseline of activity. Using a type of inducible reporter, measures of mRNA induction for gain or loss-of-signal activity can be used to understand regulation of transcription factor activity. To generalize the intended target to other relatable targets, this assay endpoint is annotated to the cyp intended target family, where the subfamily is xenobiotic metabolism.
A total of 1060 chemcials from the ToxCast library were tested in eight-point concentration-response experiments. Cell culture and cytotoxicity assays were conducted at Thermo Fisher Scientific's Custom Services facility (Madison, WI). A single lot of human HepaRG cells (Thermo Fisher Scientific, Frederick, MD) was used for the cell culture experiments. 96-well format collagen type I coated plates of human HepaRG cells were prepared using established methods. Briefly, cryopreserved HepaRG cells were thawed, plated at a density of approximately 100,000 cells/well in HepaRG Thaw, Plate, and General Purpose media (HPRG770, Thermo Fisher Scientific), and incubated for 48 hours. 0.5% DMSO was selected as vehicle control to balance the requisite need of DMSO in HepaRG cultures to maintain differentiation (for example, baseline metabolism, proportions of hepatocytes vs. cholangiocytes), while enabling further hepatic receptor pathway activation (for example, PXR and CAR) in response to chemical exposure. 48 hours after plating, the culture medium was replaced with HepaRG Serum-Free Incudtion Media. Cells were exposed to each test chemical in duplicate and maintained in CO2 incubators for another 48 hours. Chemical plates were thawed to room temperature and 200x concentrations of treatment groups were prepared. 8-point conentration-reponse curves were made with the highest exposure at 100 uM, followed by half-log dilutions, all in 0.5% DMSO. Each test plate contained variouse controls, induction positive controls (1mM phenobarbital), cytotoxicity positive controls ([…] aflatoxin B1), vehicle controls (0.5% DMSO), and total lysis controls (0.5% DMSO). Cell morphology images were taken using an Essen IncuCyte FLR automated microscope, with six 96-well plates imaged in about 24 minutes. Images were captured and exported and JPEG files. Spent culture media was transfered to black-well plates for the LDH assay, and remaining media was sorted at -80 C for later use. Cells were treated with RLT buffer and frozen until shipped for gene expression analysis. Total RNA was isolated from the cell suspension in 75 uL of Buffer RLT (Qiagen, Germantown, MD 20874) by Quintiles/Expression Analysis (Durham, NC) using a custom isolation procedure. Total RNA from each plate well was transferred to a preamplification plate. Fluidigm's 96.96 Dynamic ArrayTM (Fluidigm, Amsterdam, the Netherlands) technology was used for gene expression analyses by quantitative reverse transcription polymerase chain reaction (qRT-PCR, performed by Quintiles/Expression Analysis, Durham, NC)89. Standard TaqManTM Assays (Applied Biosystems/ThermoFisher Scientific, Foster City, CA) were used to assess the expression of 93 genes selected based on their selectivity and sensitivity to important hepatic receptors known to be modulated by environmental chemicals; importance in human hepatocyte functionality; and hepatotoxicity. […]

SMILES | AC50 | outcome
CCCCC(C#N)(Cn1cncn1)c1ccc(Cl)cc1 (stereo not given) | 41.5 µM (active) | 
CN=C=S |  | inactive
COCc1cnc(C2=NC(C)(C(C)C)C(=O)N2)c(C(=O)O)c1 (stereo not given) |  | inactive
N#CN=C1SCCN1Cc1ccc(Cl)nc1 |  | inactive
COC(=O)NC(=S)Nc1ccccc1NC(=S)NC(=O)OC |  | inactive
O=C1C2CC=CCC2C(=O)N1SC(Cl)(Cl)Cl (stereo not given) |  | inactive
CS(=O)(=O)c1ccc(C(=O)C2C(=O)CCCC2=O)c([N+](=O)[O-])c1 |  | inactive
CCSC(=O)N1CCCCCC1 |  | inactive
Cc1cc(C)nc(Nc2ccccc2)n1 | 50 µM (active) | 
CC(C)C1(C)N=C(c2ncccc2C(=O)O)NC1=O (stereo not given) |  | inactive
CCOP(=O)(OCC)Oc1nc(Cl)c(Cl)cc1Cl | 77.4 µM (active) | 
Clc1cccc(C(Cl)(Cl)Cl)n1 |  | inactive
COC(=O)N(C(=O)N1CO[C@@]2(C(=O)OC)Cc3cc(Cl)ccc3C2=N1)c1ccc(OC(F)(F)F)cc1 | 25.6 µM (active) | 
OC(c1ccc(Cl)cc1)(c1ccc(Cl)cc1)C(Cl)(Cl)Cl | 65.4 µM (active) | 
CC1(C)C(C=C(Cl)Cl)C1C(=O)OC(C#N)c1cccc(Oc2ccccc2)c1 (stereo not given) |  | inactive
Cc1cnc(C2=NC(C)(C(C)C)C(=O)N2)c(C(=O)O)c1 (stereo not given) |  | inactive
Cc1ccc(N=CN(C)C=Nc2ccc(C)cc2C)c(C)c1 |  | inactive
Nc1c(Cl)c(F)nc(OCC(=O)O)c1Cl |  | inactive
Nc1cnn(-c2ccccc2)c(=O)c1Cl |  | inactive
CCOc1cc(C(C)(C)C)ccc1C1COC(c2c(F)cccc2F)=N1 (stereo not given) | 57.4 µM (active) | 

SMILES | AC50 | outcome
C=C(C)CN(CC)c1c([N+](=O)[O-])cc(C(F)(F)F)cc1[N+](=O)[O-] |  | inactive
CCOC(=O)C(C)OC(=O)c1cc(Oc2ccc(C(F)(F)F)cc2Cl)ccc1[N+](=O)[O-] (stereo not given) | 0.598 µM (active) | 
Clc1nc(Cl)nc(Nc2ccccc2Cl)n1 |  | inactive
CO/N=C(/C1=NOCCO1)c1ccccc1Oc1ncnc(Oc2ccccc2Cl)c1F | 14.2 µM (active) | 
CCN(CC)C(=O)C(C)Oc1cccc2ccccc12 (stereo not given) | 79.1 µM (active) | 
CC(C)N1C(=O)c2ccccc2NS1(=O)=O |  | inactive
O=C(O)c1c(Cl)ccc2cc(Cl)cnc12 |  | inactive
N#Cc1c[nH]cc1-c1cccc2c1OC(F)(F)O2 | 85.2 µM (active) | 
C=CCOC(=O)C(C)(C)OC(=O)c1cc(-n2c(=O)cc(C(F)(F)F)n(C)c2=O)ccc1Cl |  | inactive
COCC(C)N(C(=O)CCl)c1c(C)csc1C (stereo not given) |  | inactive
COP(=S)(OC)Oc1ccc([N+](=O)[O-])c(C)c1 |  | inactive
CC(C)N1C(=O)N(c2ccccc2)CSC1=NC(C)(C)C | 67.6 µM (active) | 
COc1cc(OC)nc(NC(=O)NS(=O)(=O)c2ncccc2OCC(F)(F)F)n1 |  | inactive
CC(C)Oc1cccc(NC(=O)c2ccccc2C(F)(F)F)c1 |  | inactive
CCCCC(O)(Cn1cncn1)c1ccc(Cl)cc1Cl (stereo not given) | 59 µM (active) | 
CS(=O)(=O)c1cc(C(F)(F)F)ccc1C(=O)c1cnoc1C1CC1 |  | inactive
COCC(=O)N(c1c(C)cccc1C)C(C)C(=O)OC (stereo not given) |  | inactive
COP(=O)(OC)O/C(C)=C/C(=O)N(C)C |  | inactive
CCOc1nc(F)cc2nc(S(=O)(=O)Nc3c(Cl)cccc3Cl)nn12 |  | inactive
CC1(C)CON(Cc2ccccc2Cl)C1=O |  | inactive
